According to PubChem BioAssay (NCI):
About 79,000 compounds went through this panel and 15% of them were active in at least one assay; those are over-represented in the sample as a whole. Calls of active or inactive are those of the source. No stated cut-off is given here; in the data, active means growth inhibition above about 70%; inactive means the rest.

Assays:
[1] = NCI Yeast Anticancer Drug Screen. Data for the rad52 strain (AID 147);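 further: 0% = growth of vehicle-treated control cultures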; settings: S. cerevisiae rad52 mutant growth inhibition, hits give high values
Outline: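 Compounds are applied to a genetically defined yeast strain lacking normal DNA damage repair, and inhibition of growth is expressed relative to cultures given vehicle only.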

[2] = NCI Yeast Anticancer Drug Screen. Data for the wt1 strain (AID 149);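 further: 0% = growth of vehicle-treated wt1 cultures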; settings: S. cerevisiae wt1 strain (SPY 50644) growth inhibition, hits give high values
Outline: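 Compounds are added to wt1 yeast cultures. Growth is then measured. Inhibition is expressed relative to vehicle-treated controls.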

[3] = NCI Yeast Anticancer Drug Screen. Data for the rad50EPP+ strain (AID 151);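 further: 0% = growth of vehicle-treated control cultures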; settings: S. cerevisiae rad50 mutant strain, hits give high values
Outline: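 Compounds were applied to the rad50EPP+ yeast strain, which bears a defined DNA repair alteration, and growth inhibition was determined relative to vehicle-treated cultures.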

[4] = NCI Yeast Anticancer Drug Screen. Data for the mgt1 strain (AID 153); settings: S. cerevisiae mgt1 mutant growth inhibition, hits give high values
Outline: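 Strain: mgt1 yeast, one of a set carrying defined DNA damage repair or cell cycle control alterations. Compound-treated growth compared with vehicle.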

[5] = NCI Yeast Anticancer Drug Screen. Data for the rad50 strain (AID 155);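 further: 0% = growth of vehicle-only cultures of the same strain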; settings: S. cerevisiae rad50 strain growth inhibition, hits give high values
Outline: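 Inhibition values express reduced yeast growth in compound-treated cultures relative to vehicle-treated controls.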

[6] = NCI Yeast Anticancer Drug Screen. Data for the mec2-1 strain (AID 157); settings: S. cerevisiae mec2-1 strain, hits give high values
Outline: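 Strain: mec2-1 (DNA repair/cell cycle alteration). Compound exposure, then growth measured; inhibition expressed relative to vehicle.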

[7] = NCI Yeast Anticancer Drug Screen. Data for the rad14 strain (AID 159);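 further: 0% = growth of vehicle-treated control cultures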; settings: S. cerevisiae rad14 strain growth inhibition, hits give high values
Outline: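 A mutant yeast strain defective in DNA damage repair is treated with compound; inhibition of its growth is scored against untreated, vehicle-exposed cultures.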

[8] = NCI Yeast Anticancer Drug Screen. Data for the sgs1 mgt1 strain (AID 161);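 further: 0% = growth of cultures given vehicle only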; settings: S. cerevisiae sgs1 mgt1 strain, hits give high values
Outline: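 Test agents were incubated with a DNA-repair-mutant yeast strain. Growth was then read and compared against vehicle-treated controls.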

[9] = NCI Yeast Anticancer Drug Screen. Data for the CLN2oe strain (AID 163);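 further: 0% = growth of vehicle-only control cultures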; settings: S. cerevisiae CLN2oe strain, hits give high values
Outline: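 Growth of a genetically modified yeast strain is measured after compound exposure and compared with cultures given vehicle alone.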

[10] = NCI Yeast Anticancer Drug Screen. Data for the cln2 rad14 strain (AID 165);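 further: 0% = growth equal to vehicle treated cultures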; settings: S. cerevisiae cln2 rad14 strain, hits give high values
Outline: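 Compounds are applied to the cln2 rad14 yeast strain, and growth is then compared with that of vehicle-treated cultures to give inhibition.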

[11] = NCI Yeast Anticancer Drug Screen. Data for the bub3 strain (AID 167); settings: S. cerevisiae bub3 mutant strain, hits give high values
Outline: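 Steps: expose the mutant yeast strain to compound; grow alongside vehicle-treated cultures; measure growth; express inhibition against the vehicle cultures.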

[12] = NCI Yeast Anticancer Drug Screen. Data for the wt2 strain (AID 169);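 further: 0% = growth of vehicle-treated yeast cultures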; settings: S. cerevisiae wt2 strain growth inhibition, hits give high values
Outline: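 This strain belongs to a panel of yeast strains with defined genetic alterations in DNA damage repair or cell cycle control. Compounds are applied, and growth inhibition is measured against vehicle-treated cultures.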

[13] = NCI Yeast Anticancer Drug Screen. Data for the mlh1 strain (AID 171);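 further: 0% = growth of vehicle-treated control cultures of the same strain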; settings: S. cerevisiae mlh1 strain growth inhibition, hits give high values
Outline: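 Growth of the mutant yeast strain after compound exposure, expressed as inhibition relative to vehicle-only controls.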

[14] = NCI Yeast Anticancer Drug Screen. Data for the sgs1 strain (AID 173);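 further: 0% = growth of vehicle-only control cultures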; settings: S. cerevisiae sgs1 mutant, hits give high values
Outline: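 Growth of a yeast strain bearing a defined genetic alteration is measured after compound treatment. Inhibition is expressed relative to vehicle-only controls.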

[15] = NCI Yeast Anticancer Drug Screen. Data for the mlh1 rad18 strain (AID 175); settings: S. cerevisiae mlh1 rad18 strain growth inhibition, hits give high values
Outline: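 Read-out is yeast growth inhibition, calculated against vehicle-only controls. The compound was applied to a strain engineered with DNA damage repair alterations.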

[16] = at 5.0 µM (retest, dose inferred, filed as 0.5)
[17] = at 50.0 µM (retest, dose inferred, filed as 5.0)

Measured: growth inhibition

O=C(C#Cc1ccccc1)/C=C/c1ccccc1
active: [1]; at 33.0 µM 78% | [1]; at 100.0 µM 95% | [2]; at 100.0 µM 96% | [3]; at 33.0 µM 93% | [3]; at 100.0 µM 94% | [4]; at 100.0 µM 96% | [5]; at 33.0 µM 82% | [5]; [17] 72% | [5]; at 50.0 µM 99% | [5]; at 100.0 µM 94% | [6]; at 50.0 µM 77.3% | [6]; at 100.0 µM 96% | [7]; at 33.0 µM 82% | [7]; at 100.0 µM 96% | [8]; [17] 79% | [8]; at 50.0 µM 70.2% | [9]; at 100.0 µM 93% | [10]; at 50.0 µM 87.7% | [11]; at 33.0 µM 78% | [11]; at 50.0 µM 79.7% | [11]; at 100.0 µM 96% | [12]; at 33.0 µM 91% | [12]; at 100.0 µM 97% | [13]; at 100.0 µM 96% | [14]; at 33.0 µM 97% | [14]; at 100.0 µM 95% | [15]; [17] 72% | [15]; at 50.0 µM 77%
inactive: [1]; at 1.2 µM 4% | [1]; at 3.7 µM 3% | [1]; at 11.0 µM 29% | [2]; at 1.2 µM -6% | [2]; at 3.7 µM -9% | [2]; at 11.0 µM 10% | [2]; at 33.0 µM 51% | [3]; at 1.2 µM 1% | [3]; at 3.7 µM 20% | [3]; at 11.0 µM 53% | [4]; at 1.2 µM 0% | [4]; at 3.7 µM -5% | [4]; at 11.0 µM 3% | [4]; at 33.0 µM 28% | [5]; at 1.2 µM -6% | [5]; at 3.7 µM -8% | [5]; [16] -136% | [5]; at 11.0 µM 8% | [6]; at 1.2 µM 0% | [6]; at 3.7 µM 2% | [6]; [16] -43% | [6]; at 11.0 µM 4% | [6]; at 33.0 µM 16% | [6]; [17] 10% | [7]; at 1.2 µM -1% | [7]; at 3.7 µM 12% | [7]; at 11.0 µM 10% | [8]; [16] -53% | [9]; at 1.2 µM -7% | [9]; at 3.7 µM -7% | [9]; at 11.0 µM -2% | [9]; at 33.0 µM 14% | [10]; [16] -46% | [10]; [17] -23% | [11]; at 1.2 µM -2% | [11]; at 3.7 µM -1% | [11]; [16] -65% | [11]; at 11.0 µM 7% | [11]; [17] 53% | [12]; at 1.2 µM -21% | [12]; at 3.7 µM -5% | [12]; at 11.0 µM 13% | [13]; at 1.2 µM -9% | [13]; at 3.7 µM -2% | [13]; at 11.0 µM -3% | [13]; at 33.0 µM 49% | [14]; at 1.2 µM -4% | [14]; at 3.7 µM 2% | [14]; at 11.0 µM 24% | [15]; [16] -140%

O=[N+]([O-])c1ccc(S(=O)(=O)Cc2ccccc2)c([N+](=O)[O-])c1
inactive: [1]; at 1.2 µM 6% | [1]; at 3.7 µM 17% | [1]; at 11.0 µM 47% | [2]; at 1.2 µM 6% | [2]; at 3.7 µM 9% | [2]; at 11.0 µM 24% | [3]; at 1.2 µM 36% | [3]; at 3.7 µM 67% | [4]; at 1.2 µM 10% | [4]; at 3.7 µM 14% | [4]; at 11.0 µM 35% | [5]; at 1.2 µM 9% | [5]; at 3.7 µM 14% | [5]; [16] 65% | [5]; at 11.0 µM 41% | [6]; at 1.2 µM 12% | [6]; at 3.7 µM 18% | [6]; [16] 31% | [6]; at 11.0 µM 39% | [7]; at 1.2 µM 7% | [7]; at 3.7 µM 10% | [7]; at 11.0 µM 22% | [8]; [16] 46% | [9]; at 1.2 µM -1% | [9]; at 3.7 µM 7% | [9]; at 11.0 µM 21% | [9]; at 33.0 µM 61% | [10]; [16] 7% | [11]; at 1.2 µM 1% | [11]; at 3.7 µM 6% | [11]; [16] 56% | [11]; at 11.0 µM 44% | [12]; at 1.2 µM 7% | [12]; at 3.7 µM 15% | [12]; at 11.0 µM 37% | [13]; at 1.2 µM 9% | [13]; at 3.7 µM 17% | [13]; at 11.0 µM 35% | [14]; at 1.2 µM 16% | [14]; at 3.7 µM 30% | [14]; at 11.0 µM 65% | [15]; [16] 65%
active: [1]; at 33.0 µM 89% | [1]; at 100.0 µM 99% | [2]; at 33.0 µM 88% | [2]; at 100.0 µM 99% | [3]; at 11.0 µM 87% | [3]; at 33.0 µM 97% | [3]; at 100.0 µM 97% | [4]; at 33.0 µM 98% | [4]; at 100.0 µM 99% | [5]; at 33.0 µM 87% | [5]; [17] 100% | [5]; at 50.0 µM 99.5% | [5]; at 100.0 µM 98% | [6]; at 33.0 µM 96% | [6]; [17] 100% | [6]; at 50.0 µM 99.8% | [6]; at 100.0 µM 99% | [7]; at 33.0 µM 74% | [7]; at 100.0 µM 99% | [8]; [17] 100% | [8]; at 50.0 µM 99.5% | [9]; at 100.0 µM 95% | [10]; [17] 99% | [10]; at 50.0 µM 98.6% | [11]; at 33.0 µM 85% | [11]; [17] 99% | [11]; at 50.0 µM 99.4% | [11]; at 100.0 µM 95% | [12]; at 33.0 µM 98% | [12]; at 100.0 µM 98% | [13]; at 33.0 µM 93% | [13]; at 100.0 µM 99% | [14]; at 33.0 µM 98% | [14]; at 100.0 µM 99% | [15]; [17] 100% | [15]; at 50.0 µM 99.4%
